From PubChem
D1 antag – Antagonist of Human D 1 Dopamine Receptor: qHTS. AID 504652, 2011. activity change, negative = inhibition, % at 10 µM. HEK293 TREx D1 cells, calcium flux, dopamine EC80; active compounds read low. actives 3.2% (n = 360,000); in the data active = activity change below about -30%; note: % is set by controls: 0 for no effect and ±100 for the full control effect
Target sequence (P21728 whole entry, looked up): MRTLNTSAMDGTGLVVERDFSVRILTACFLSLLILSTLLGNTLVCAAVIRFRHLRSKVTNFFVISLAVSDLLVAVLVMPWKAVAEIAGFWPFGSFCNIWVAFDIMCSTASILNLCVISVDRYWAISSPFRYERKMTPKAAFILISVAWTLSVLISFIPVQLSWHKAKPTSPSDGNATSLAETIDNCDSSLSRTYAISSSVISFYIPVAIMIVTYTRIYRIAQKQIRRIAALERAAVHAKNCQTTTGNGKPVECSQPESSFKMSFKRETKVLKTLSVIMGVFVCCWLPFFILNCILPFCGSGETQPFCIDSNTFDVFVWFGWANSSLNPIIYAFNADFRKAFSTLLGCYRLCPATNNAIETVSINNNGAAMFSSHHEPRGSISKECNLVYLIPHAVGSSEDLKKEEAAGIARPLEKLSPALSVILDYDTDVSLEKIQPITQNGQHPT
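Calcium flux readout: force-coupled, inducible Hek293 Trex D1 line, cells induced overnight at 30 C with tetracycline, dye-loaded 30–90 min at RT. Antagonism scored against EC80 dopamine challenge given 180 s after compound.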
TRHR enhancer – qHTS for Small Molecule Agonists and Allosteric Enhancers of Human TRH Receptor: Primary Screen for Enhancers; TRHR cells, fluo-8 calcium fluorescence, EC20 TRH enhancement; Thyrotropin-releasing hormone receptor (Homo sapiens), P34981; AID 493056, 2011; enhancement, % at 2 µM; actives 0.66% (n = 360,000); in the data active = enhancement above about 30%; note: 0% is about no effect
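TRHR-expressing cells loaded with fluo-8 calcium dye were read kinetically (ex 480/em 530) during compound addition, then stimulated with an EC20 of TRH (10 nM final). Enhancement of the Gq-mediated intracellular calcium response was scored.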
D1 agonist – Allosteric Agonists of the Human D1 Dopamine Receptor: qHTS | actives 1% (n = 360,000) | activation, % at 2 µM | AID 504660, 2011 | HEK293 T-REx D1 cells, calcium flux, agonist mode | D(1A) dopamine receptor (Homo sapiens), P21728; note: 0% is about no effect
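Agonism was scored from calcium flux recorded over 180 s (1 read/s) after pintool compound addition, following a 10-cycle baseline. Cells were inducible force-coupled HEK293 TREx D1, plated overnight at 30 C and loaded with no-wash calcium dye.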
D1 potentiator – Potentiators of Human D1 Dopamine Receptor: qHTS; D(1A) dopamine receptor (Homo sapiens), P21728; HEK293 TREx D1 cells, calcium flux, dopamine EC20 potentiation; potentiation, % at 10 µM; actives 0.036% (n = 360,000); in the data active = potentiation above about 30%; note: 0% is about no effect
TRHR ag – qHTS for Small Molecule Agonists and Allosteric Enhancers of Human TRH Receptor: Primary Screen for Agonists; Thyrotropin-releasing hormone receptor (Homo sapiens), P34981; activation, % at 2 µM; TRHR cells, calcium flux fluo-8, FDSS agonist mode; actives 0.18% (n = 360,000); AID 493084, 2011; note: 0% is about no effect
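Read-out: compound-evoked intracellular calcium rise in TRHR cells, fluo-8 dye, kinetic FDSS fluorescence at 1 s/cycle following a 10-cycle baseline. Cells cultured overnight before dye loading (30 min–1.5 h, RT).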
* marks the source's active call; other numbers are inactive results; . = no result shown; ! = not confirmed by another sample. Rows were chosen to be rich in hits. Some 4.6% of all compounds tested hit in one or more screens of this group. Cut-off read from the data, not from the text of the source, unless noted: active = activation above about 30%; inactive = the rest.

SMILES	D1 antag	TRHR enhancer	D1 agonist	D1 potentiator	TRHR ag
Cc1ccc(S(=O)(=O)N2CCN(C(=O)COC(=O)/C=C/c3ccccc3)CC2)c(C)c1	-6	6	8	-1	1
CCOc1ccccc1N(CC(=O)Nc1ccc(OC)c(Cl)c1)S(=O)(=O)c1ccccc1	2	-9	2	-3	0
O=C(CNC(=S)N(Cc1ccccc1F)C1CCCCC1)NCC1CCCO1 (stereo not drawn)	-46*	3	3	-1	0
COc1ccc(-c2cnnn2-c2ccc(NC(=O)c3c(F)cccc3F)cc2)cc1	-17	-2	12	-3	0
Cc1cc(Nc2cccc(F)c2)nc(-c2ccccc2O)n1	-19	1	2	-9	0
CCOc1ccc(-n2c(=O)c3c4c(sc3n(Cc3cccc(C)c3)c2=O)CCCC4)cc1	-7	-4	3	2	0
Cc1cnc(C(=O)OCC(=O)Nc2ccc(Oc3ccccc3)cc2)cn1	-41*	11	9	5	0
Cc1ccc(S(=O)(=O)NCCSc2nnnn2-c2cc(C)ccc2C)cc1	-40*	8	10	-1	1
COc1ccccc1OCc1ccc(C(=O)NN)o1	-16	1	3	-4	0
O=C(CSc1nnc(CNC(=O)c2ccccc2)n1-c1cccc(Cl)c1)Nc1ccccc1F	-11	11	7	5	-1
CCOc1ccc(-c2nc3scc(-c4cccs4)c3c(=O)[nH]2)cc1	-75*	2	5	-9	0
N#Cc1c2ccc([N+](=O)[O-])cc2[n+]([O-])n1-c1ccccc1	-61*	0	7	-6	0
CCC(C)(C)n1nnnc1C(C(C)C)N(Cc1cccnc1)Cc1ccco1 (stereo not drawn)	-44*	21	-1	3	0
CC1(c2ccc(OC(F)F)cc2)NC(=O)N(CC(=O)Nc2ccc(Cl)cc2F)C1=O (stereo not drawn)	-13	22	36*	0	6
COc1cccc(CNC(=O)c2ccc3c(c2)sc2nc(-c4ccccc4)cn23)c1OC	-2	8	1	0	0
COc1ccc(C(=O)OCC(=O)Nc2ccc(Cl)c(C(F)(F)F)c2)c(OC)c1OC	-11	-6	5	-9	2
CC(=O)c1ccc(NC(=S)N2CCN(c3cccc(Cl)c3)CC2)cc1	.	-4	5	-7	0
COc1cccc(-c2nn(C)c3sc(C(=O)NCCc4cccc(C)c4)cc23)c1	-11	3	46*	15	5
Cc1ccc(S(=O)(=O)NC(=O)Nc2cccc([N+](=O)[O-])c2)cc1	-3	-2	4	-4	0
CCOC(=O)c1ccc(CC(=O)c2ccc(O)c(O)c2O)o1	-48*	-2	7	1	2
Cn1c(=O)c(=O)n(C)c2cc(S(=O)(=O)N3CCCC3C(=O)Nc3cccc(F)c3)ccc21 (stereo not drawn)	-2	5	0	-1	0
O=C(Nc1nncs1)c1cccc(S(=O)(=O)N2CCc3ccccc32)c1	12	33*	0	-4	0
CCc1ccc(-n2c(=O)c3sc4ccccc4c3n(CC(=O)NCc3ccccc3)c2=O)cc1	5	-5	0	-3	1
Cc1ccc(C)c(NC(=O)c2nnn(CC(=O)Nc3cccc(C)c3C)c2N)c1	3	5	1	1	1
CN(Cc1ccc(C#CCCO)cc1)CC1CCCN(CCc2ccc(Cl)cc2)C1 (stereo not drawn)	-38*	-3	17	-7	0
CCOC(=O)c1c(-c2ccc(OC)cc2)csc1/N=C/C1=C(O)CCCC1=O	-11	27	37*	-8	10
CCC1N=C(SC)NC(C)=C1C(=O)c1ccccc1 (stereo not drawn)	8	0	3	-2	0
